Each structure is given as a SMILES string. Values without a mark were called inactive. The source made the active and inactive calls.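 The calls were made as follows: active = inhibition above the hit cutoff set in the earlier primary screen (cut at about 27% in these data); inactive = the rest.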

Sequence of Protein phosphatase methylesterase 1 (Homo sapiens) (Q9Y570 whole entry, looked up): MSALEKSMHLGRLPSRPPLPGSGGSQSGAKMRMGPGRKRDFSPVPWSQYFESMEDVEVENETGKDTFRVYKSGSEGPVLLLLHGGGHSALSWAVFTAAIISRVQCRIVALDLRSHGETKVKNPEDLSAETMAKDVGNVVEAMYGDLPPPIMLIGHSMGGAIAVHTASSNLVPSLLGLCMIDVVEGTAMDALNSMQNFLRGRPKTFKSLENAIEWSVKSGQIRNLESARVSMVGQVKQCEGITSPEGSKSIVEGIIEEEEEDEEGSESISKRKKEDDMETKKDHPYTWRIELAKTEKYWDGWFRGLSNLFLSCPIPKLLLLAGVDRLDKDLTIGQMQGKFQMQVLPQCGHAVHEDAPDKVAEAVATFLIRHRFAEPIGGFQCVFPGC

The test concerns the target Protein phosphatase methylesterase 1 (Homo sapiens) (UniProt Q9Y570). As to the kind of experiment: human PME-1 methylesterase inhibition confirmation – biochemical, fluorescence polarization, FP-Rh probe, triplicate (AID 2171).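 Also: 0% = enzyme with DMSO and 100% = wells lacking PME-1.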 Particulars: recombinant PME-1, FP-Rh probe fluorescence polarization; at 5.9 µM; stronger effect = higher value. In general terms: Polarisation of emitted light reports the rotation of a fluorescent probe.
By inhibition is commonly meant the relative decrease from the control value, in per cent. Turning to `Cc1ccc(Nc2nnc(SCC(=O)c3ccc(O)cc3O)s2)cc1`, the inhibition is 40.8% (active).

Regarding `CCc1nnc(NC(=O)c2sc3nc4c(cc3c2N)CCCCCC4)s1`, the inhibition was 16.3%.

On to `Cc1[nH]c2ccccc2c1N=Nc1ccccc1C(=O)O`, for which the inhibition is 20.8%.

On to `N#CCSc1nc2c(cc1C#N)CCCCCC2`, for which the inhibition was 22.3%.

Consider `CCc1nnc(NC(=O)c2sc3nc4cc(C)ccc4cc3c2N)s1`, for which the inhibition was 31.8% (active).

For `CC(=O)c1cc(O)c2ccccc2c1O`, the inhibition is 22.5%.

With `CC(C)N=c1cc2n(-c3ccc(Cl)cc3)c3ccccc3nc-2cc1Nc1ccc(Cl)cc1`, the inhibition was 17.7%.

Consider `O=C(O)c1ccccc1Nc1cccc(OCc2ccc3ccccc3n2)c1`, for which the inhibition is 20%.

With `O=[N+]([O-])c1cc(Br)c(O)c(/C=N/Nc2nnnn2-c2cccc3ccccc23)c1`, the inhibition is 43.7% (active).

As to `COc1ccc(O)c(/C=N/Nc2nc(C)cc(-c3ccccc3)n2)c1`, the inhibition is 39% (active).

Turning to `CC(C)=CCc1cc2c(=O)c3c(O)c4c(cc3oc2c(O)c1O)OC(C)C4(C)C` (centres undefined), the inhibition was -51.2%.

In the case of `CCCCC(=Nc1ccc(N)cc1)C1=C(O)C(C(=O)OC)C(C)(C)CC1=O` (centres undefined), the inhibition is 13.4%.

Regarding `COc1ccc(C(=O)c2oc3ccc(OC)cc3c2N)cc1`, the inhibition was 29.6% (active).

As for `Cc1cc(C)c(C#N)c(SCc2nc3ccccc3[nH]2)n1`, the inhibition is 11.9%.

As for `COc1cc(/C=C2/C(=O)c3cccc([N+](=O)[O-])c3C2=O)c(Br)cc1O`, the inhibition is 16.7%.

For the compound `CC1=NN(c2ccccc2)C(=O)/C1=C/c1c(O)n(-c2ccc(F)c(Cl)c2)[nH]c1=O`, the inhibition was 49% (active).

For `Cn1c2ccccc2c2cc(/C=N/NC(=O)c3ccc(O)cc3O)ccc21`, the inhibition was 23%.

With `Cc1ccc(N=Nc2c(N)n(-c3ccccc3)[nH]c2=O)cc1`, the inhibition was 33.1% (active).

In the case of `Oc1cccc(NC(=S)N=Nc2c(O)[nH]c3ccc(Br)cc23)c1`, the inhibition is 42% (active).

As to `N#Cc1c(N)nc2c3c(sc(=N)c2c1N)NC(=O)CC3c1c(F)cccc1Cl` (centres undefined), the inhibition is 38.2% (active).

Consider `O=C(Nc1ccc(N2CCOCC2)cc1)Nc1ccc(Cl)c(Cl)c1`, for which the inhibition was 21.4%.

Take `COc1cc(N=Nc2cccc(S(N)(=O)=O)c2)c2ccccc2c1N`: the inhibition is 33.1% (active).

Take `CCCCC(=O)NC(c1ccccc1Cl)c1c(O)ccc2ccccc12` (centres undefined): the inhibition is 32.1% (active).

As to `O=S(=O)(Nc1cc2nc3ccccc3nc2n1Cc1ccccc1)c1ccc(Cl)cc1`, the inhibition was 42.4% (active).

With `CSc1nsc(/C=C/Nc2ccc(O)cc2C)c1C#N`, the inhibition was -1.46%.

Turning to `N#Cc1ccccc1Cn1c(=O)n(-c2ccc(CC(=O)NCc3ccco3)cc2)c(=O)c2sccc21`, the inhibition was 38.4% (active).

For `COc1ccc(Br)cc1CNc1ccc(O)cc1`, the inhibition was 9.35%.

Take `O=C(c1sc2ccccc2c1Cl)N1CCN(c2ncccn2)CC1`: the inhibition is 24.4%.

With `CCOc1ccc(/C=C2\SC(=S)N(C(C(=O)O)c3ccccc3)C2=O)cc1OC` (centres undefined), the inhibition was 43.8% (active).

For the compound `O=C(Nc1ccc(N2CCOCC2)cc1)Nc1ccc2nc(-c3ccco3)c(-c3ccco3)nc2c1`, the inhibition was 39.5% (active).

In the case of `Cc1ccc(/C=N/Nc2ccnc3cc(Cl)ccc23)c(C)c1`, the inhibition was 53.3% (active).

`Cn1c(=O)c2c(nc(CN3CCN(C(c4ccccc4)c4ccccc4)CC3)n2CCCO)n(C)c1=O`: the inhibition was 23.8%.

As to `O=C(COC(=O)c1cccc2c1C(=O)c1ccccc1C2=O)NC1CCCCC1`, the inhibition is 56.5% (active).

For the compound `CCCN(CCC)CCCNC(=O)c1cn(CC)c2ccc(S(=O)(=O)N(C)C3CCCCC3)cc2c1=O`, the inhibition is 50.9% (active).

Turning to `Cc1ccc(S(=O)(=O)N2CCN(C(=O)Cn3cnc4c3c(=O)n(C)c(=O)n4C)CC2)cc1C`, the inhibition was 20.7%.

On to `CN(C)c1ccc(CNC(=O)CN(C)S(=O)(=O)c2cccc3cccnc23)cc1`, for which the inhibition was 32.8% (active).

Take `Cc1ccc(C)c(NC(=O)COC(=O)c2cc3ccccc3oc2=O)c1`: the inhibition is 22.3%.

Take `CCc1ccc(NC(=O)Nc2cccs2)cc1`: the inhibition is 17.9%.

For `COc1ccc(/C=C2\Sc3ccc(C(=O)N4CCN(Cc5ccccc5)CC4)cc3N(C)C2=O)cc1OC`, the inhibition was 46.9% (active).

For the origin of these results see PubChem BioAssay.
